Among all 300,000 compounds or so, about 2,300 (0.77%) were called active. The sample as a whole holds a higher share of actives than the screen did. Values without a mark were called inactive.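 Rule for the calls: active = more than half of replicate wells show activity change below -50%, luminescence cut by over half; inconclusive = some wells, but at most half, below -50%; inactive = no replicate well below -50%.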

This experiment can be described thus: blocking HSF1-driven luciferase expression – cell-based, NIH3T3, luminescence, primary screen (AID 2098).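 Note: luciferase reports HSF-1 transcriptional activity via heat shock element; 0% = median of DMSO wells and -100% = zero luminescence signal.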 The settings on record: NIH3T3-HGL HSE-luciferase, MG132-induced, luminescence 8 h; active compounds read low; screened at 7.5 µM (by protocol).
In the case of `O=C1COc2ccc(S(=O)(=O)Nc3ccc(OC(F)(F)F)cc3)cc2N1`, the activity change, negative = inhibition was 2.92%. Regarding `COc1ccc(C)cc1S(=O)(=O)Nc1cc2c3c(c1)CCC(=O)N3CCC2`, the activity change, negative = inhibition is -68.5% (active). Then `COc1cccc(CNC(=O)CCCC(=O)Nc2cccc([N+](=O)[O-])c2)c1`, with -0.854%; and `Cc1ccc(NC(=O)CC(=O)Nc2ccc(C)cc2)cc1`, with 11.5%; and `Cc1ccc(S(=O)(=O)CC(=O)Nc2nnc(C)s2)cc1`, with -2.63%. Take `COc1ccccc1CNS(=O)(=O)c1cc2c3c(c1)CCC(=O)N3CCC2`: the activity change, negative = inhibition is -0.185%.

Consider `Cc1ccc(S(=O)(=O)NC(C)C(=O)NCc2ccc(Cl)cc2)cc1` (configuration not stated), for which the activity change, negative = inhibition was -3.78%. Under `Cc1ccc(OCCNC(=O)CN2C(=O)NC3(CCCC3)C2=O)cc1` stands -2.16%; under `Cc1ccc(C(=O)C(C)OC(=O)Cc2n[nH]c(=O)c3ccccc23)cc1C` (configuration not stated), -5.5%; under `C=CCOc1ccc(/C=C/C(=O)OC(C)C(=O)Nc2ccc(NC(C)=O)cc2)cc1` (configuration not stated), 12.2%.

Consider `O=C(CCCN=C1NS(=O)(=O)c2ccccc21)OCC(=O)c1ccc(F)c(F)c1`, for which the activity change, negative = inhibition is -2.57%. For `Cc1ccc(NC(=O)NCC(c2cccnc2)N2CCOCC2)cc1` (configuration not stated), the activity change, negative = inhibition was -69.8% (active).

Turning to `CCOC(=O)c1ccc(NC(=S)N2CCCC2)cc1`, the activity change, negative = inhibition was 19%. Then `COc1ccc(/C=C2\SC(=N)N(c3ccc(F)cc3)C2=O)cc1`, with -0.809%. Then `COc1cc(OC)cc(-c2nnc(SCC(=O)Nc3ccc(C(=O)O)cc3)s2)c1`, with -5.1%.

Regarding `O=C(COC(=O)c1ccc(S(=O)(=O)Nc2ccccc2)cc1)NCC1CCCO1` (configuration not stated), the activity change, negative = inhibition was -11.9%.

`CCOc1cc(NS(=O)(=O)c2ccc(OC)cc2)c(OCC)cc1NC(C)=O`: the activity change, negative = inhibition was -13.5%. Then `O=C(CSc1ccccc1F)NC1CCS(=O)(=O)C1` (configuration not stated), with -68.8% (active); and `O=C(NCc1ccccc1)c1onc(CSc2ccncc2)c1C(=O)NCc1ccccc1`, with -22.7%. Then `Cc1ccc2nc(SCC(=O)Nc3cccc4ccccc34)nc(=O)n2c1`, with 4.93%; and `O=C(Nc1ccccc1Cl)Nn1cnnc1`, with -3.45%; and `O=C1/C(=C\c2ccc(O)cc2)CCC1CNc1ccc(Cl)cc1` (configuration not stated), with -5.88%. Then `O=C(NCCc1ccco1)C(=O)NCCC1CCCCN1S(=O)(=O)c1ccccc1` (configuration not stated), with 1.49%; and `CCC(=O)N(Cc1cc2cc(OC)ccc2[nH]c1=O)c1ccccc1C`, with -6.72%; and `O=C(COC(=O)c1ccccc1SCC(=O)N1CCCC1)Nc1ccccc1OC(F)F`, with 7.03%. As for `CCc1ccccc1NC(=O)CSc1nnc(-c2ccncc2)o1`, the activity change, negative = inhibition is -75.8% (active). Turning to `COc1ccc(CCNC(=S)N2CCN(S(=O)(=O)c3ccc(F)cc3)CC2)cc1`, the activity change, negative = inhibition is -3.63%. Under `NS(=O)(=O)c1ccc(CCNC(=O)CN2C(=O)c3ccccc3S2(=O)=O)cc1` stands -3.35%; under `Cc1nc(C)c(-c2nnc(-c3cccc(S(=O)(=O)N(C)C)c3)o2)cc1C(=O)NN`, -63.1% (active); under `CCN(CC(=O)NCc1ccco1)S(=O)(=O)c1ccc(F)cc1`, -5.85%. In the case of `Cc1cccc(-n2ncc(C#N)c2-n2cccc2)c1`, the activity change, negative = inhibition was 2.7%. Under `S=c1[nH]c(-c2cccs2)cn1-c1ccccc1` stands 2.33%. Then `COC(=O)CCCC1=CC2=C(c3ccccc3)C(=O)C(C)(OC(=O)C3CCCC3)C(=O)C2=CN1c1ccc(OC)cc1` (configuration not stated), with -88.7% (active); and `Cc1ccc(C)c(N2CCN(C(=O)CCCCCn3c(=S)[nH]c4ccc(N5CCOCC5)cc4c3=O)CC2)c1`, with -73.3% (active).

In the case of `COc1cccc(/C=C/C(=O)OCC(=O)N2CCCc3ccccc32)c1`, the activity change, negative = inhibition is 0.601%. Regarding `COC(=O)c1nc(NC(=O)c2ccc(F)cc2)n[nH]1`, the activity change, negative = inhibition was 3%. Then `O=C(O)/C=C\C(=O)Nc1ccc(OCc2ccccc2)cc1`, with -65.7% (active); and `CCOC(=O)c1ccc(NC(=O)c2cccnc2)cc1`, with -6.35%; and `CC(C)(C)Oc1ccccc1Nc1nc(NCCO)nc(N2CCCC2)n1`, with -2.91%. Then `O=C(COC(=O)c1ccccn1)NNC(=O)c1ccc([N+](=O)[O-])cc1`, with -1.26%; and `O=C(COC(=O)CCOc1ccccc1)Nc1cc(S(=O)(=O)N2CCCCC2)ccc1Cl`, with 5.19%; and `CN1C/C(=C/c2cccs2)C(=O)/C(=C\c2cccs2)C1`, with 19.3%.

As for `O=C(COC(=O)Cn1[nH]c(=O)c2ccccc2c1=O)Nc1c(Cl)cccc1C(F)(F)F`, the activity change, negative = inhibition was -1.35%. Then `COC(=O)Cc1[nH]n(-c2nc3ccccc3s2)c(=O)c1C(C)=Nc1ccc(OC)cc1`, with -58.9% (active). Then `Cc1ccc(C(=O)NN(CCC#N)C2=NS(=O)(=O)c3ccccc32)cc1`, with -53.5% (active); and `CCOC(=O)N1CCN(C(c2cccnc2)c2ccc3cccnc3c2O)CC1` (configuration not stated), with 26.3%. Turning to `COc1ccc(/C=N/NC(=O)c2ccccc2)cc1OS(=O)(=O)c1ccccc1`, the activity change, negative = inhibition was 4.64%. Then `Cc1ccc(C2(C)NC(=O)N(CC(=O)Nc3ccccc3C(=O)N3CCCCC3)C2=O)cc1` (configuration not stated), with 10.1%; and `COc1ccc(-c2nc(-c3ccccc3)no2)c(OC)c1`, with -66.8% (active); and `O=C(NCCCc1ccccc1)C(=O)NCC1OCCN1S(=O)(=O)c1ccccc1` (configuration not stated), with 3.32%.

For the compound `Cn1cccc1C(=O)OCC(=O)c1ccc(Br)s1`, the activity change, negative = inhibition is -97.9%. Then `C/C(=N\NC(=O)CC(C)C)c1c(C(F)(F)F)[nH]n(-c2nc3ccccc3s2)c1=O`, with -6.15%; and `O=c1c2ccccc2nc2n1C1(CCCCC1)Cc1ccccc1-2`, with 15.3%; and `CCCOc1ccc(C(=O)CCC(=O)OC(C)C(=O)Nc2ccc(NC(C)=O)cc2)cc1` (configuration not stated), with 11.7%. Then `CC(=O)Nc1cccc(C(=O)OCC(=O)c2ccc3c(c2)OCO3)c1`, with -8.13%. On to `COc1ccc(S(=O)(=O)N2CCCCC2)cc1NC(=O)c1cc([N+](=O)[O-])ccc1N1CCOCC1`, for which the activity change, negative = inhibition was -3.7%.

Take `Cc1c(NC(=O)CN(C)CC(=O)Nc2ccc(F)c(F)c2F)c(=O)n(-c2ccccc2)n1C`: the activity change, negative = inhibition was 1.95%. As to `Cc1cc(C(=O)Cn2cnc3cc([N+](=O)[O-])ccc3c2=O)c(C)n1CC1CCCO1` (configuration not stated), the activity change, negative = inhibition was 3.88%. Under `Cc1cccc(C(=O)NC(=S)N2CCN(c3ccc([N+](=O)[O-])cc3)CC2)c1` stands -62.5% (active). Under `CC(Oc1ccc(F)cc1)C(=O)Nc1ccccc1C(=O)NC1CC1` (configuration not stated) stands 5.48%; under `COc1ccc(C)cc1NC(=O)CSc1nnc2ccc(-c3ccccn3)nn12`, -4.51%; under `COc1ccc(NC(=O)CSc2nc(C)cs2)cc1`, -86.2% (active). As for `COc1cccc(OCC(=O)NNC(=O)c2cnccn2)c1`, the activity change, negative = inhibition was -5.69%.

Regarding `CCOC(=O)N1CCN(C(=O)c2ccccc2SCC(=O)NCC2CCCCC2)CC1`, the activity change, negative = inhibition was 6.98%. Then `Cn1c(=S)sc2ccc3ccccc3c21`, with -1.53%. Under `COc1ccc(-c2cn(-c3ccc(OC)cc3)c(=S)[nH]2)cc1` stands 9.62%. Then `O=C(CS(=O)(=O)Cc1ccccc1)NCC1CCCO1` (configuration not stated), with -53.1% (active); and `Cc1nccn1CC(=O)N/N=C/c1ccc(O)c(O)c1`, with 2.17%; and `COc1ccc(C(=O)NCC(c2ccco2)N2CCc3ccccc32)cc1OC` (configuration not stated), with 2.71%. Take `Cc1ccc(Cl)c(OCC(=O)N(C)CC(=O)Nc2ccc(N3CCOCC3)cc2)c1`: the activity change, negative = inhibition was 4.7%. Consider `O=c1oc2ccccc2cc1-c1cn(-c2ccccc2)c(=S)[nH]1`, for which the activity change, negative = inhibition is -88.1% (active). For the compound `O=C(COC(=O)Cc1ccccc1F)NNC(=O)c1ccc(Cl)cc1`, the activity change, negative = inhibition was -1.7%. With `COc1ccccc1C(=O)OCC(=O)NCCNC(=O)COC(=O)c1ccccc1OC`, the activity change, negative = inhibition is -54.9% (active). Then `COc1ccc(Cl)cc1C=CC=Nc1ccc(S(N)(=O)=O)cc1`, with -18.4%.

As to `O=C(Nc1cccc2c1CCCC2)c1ccc(F)cc1`, the activity change, negative = inhibition is -2.27%. For the compound `COc1cc2c(cc1OC)C(Cc1cc(OC)c(OC)cc1[N+](=O)[O-])=NCC2`, the activity change, negative = inhibition was -5.53%.

On to `CC(=O)NC1CCN(CC(=O)Nc2nccs2)CC1`, for which the activity change, negative = inhibition was 0.912%.

With `CCOc1ccc(NS(=O)(=O)c2ccc(C(=O)NCC(c3ccccc3OC)N3CCCC3)cc2)cc1` (configuration not stated), the activity change, negative = inhibition is -3.53%. `O=C(COc1ccccc1)Nc1cc2c3c(c1)CC(=O)N3CCC2`: the activity change, negative = inhibition is 2.82%. Under `CCCCn1c(N)c(N(CC(C)C)C(=O)c2cccc(S(=O)(=O)N3CC(C)OC(C)C3)c2)c(=O)[nH]c1=O` (configuration not stated) stands -2.84%; under `CCc1ccc(NC(=O)CC2C(=O)NCCN2C(=S)Nc2ccccc2)cc1` (configuration not stated), -1.21%; under `Cn1cccc1C(=O)NNC(=O)COc1ccc(Br)cc1`, -3.17%.

As to `Cc1cc(C(=O)CCl)c(C)n1CC1COc2ccccc2O1` (configuration not stated), the activity change, negative = inhibition is 19.5%. Then `CCCNC(=S)N1CCCC(c2nc3ccccc3[nH]2)C1` (configuration not stated), with -82% (active); and `CCn1ccnc1CN(C)C(=O)c1cc(COc2ccc(Cl)cc2OC)on1`, with -51.9% (active); and `O=C(Nc1nnc(S(=O)(=O)N2CCOCC2)s1)c1cccc(Br)c1`, with 4.12%. Under `Cc1cccc(C(=O)NNC(=O)c2cccc([N+](=O)[O-])c2)c1` stands -3.12%. Under `CC(C)CN(C(=O)c1ccc2c(c1)OCO2)C1CCS(=O)(=O)C1` (configuration not stated) stands 1.63%; under `O=C(Nc1ccccc1)/C(=C/c1ccc([N+](=O)[O-])cc1)NC(=O)c1ccccc1`, -11.2%. With `O=C(OCC1OC(Oc2ccc(O)cc2)C(O)C(O)C1O)c1ccccc1` (configuration not stated), the activity change, negative = inhibition was -1.79%. Under `O=C(Nc1ccc(C(=O)O)c(O)c1)c1ccccc1` stands 2.77%. Under `Cn1c(SCC(=O)c2ccccc2)ncc(C(=O)Nc2ccc(F)cc2)c1=O` stands 3.83%; under `COc1cc(/C=N/NC(=O)c2cc(C)n(-c3ccc(F)cc3)c2C)cc(OC)c1O`, -15.3%. Then `O=C(Nc1ccccc1Cl)/C(Cl)=C(\Cl)S(=O)c1ccccc1` (configuration not stated), with -63.2% (active); and `CCOc1cccc(-n2nnnc2-c2ccc(OC)cc2)c1`, with -2.61%; and `O=C(Nc1cccc(-c2cccc(Cl)c2)c1)C1CCN(C2CCC2)CC1`, with -1.45%.

`Cc1cccc(N2CCN(C(c3ccccc3)c3nnnn3CC3CCCO3)CC2)c1C` (configuration not stated): the activity change, negative = inhibition was -61% (active).

Source of the values: PubChem BioAssay AID2098 (Broad Institute, 2009).
